Calpain2 inh: inhibitors of pig calpain II; purified calpain II, fluorogenic peptide substrate, 30 min; inhibition, % at 16 µM; actives 0.37% (n = 220,000); AID 1236;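 active = inhibition above about 50%, limit read from the data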
Lmaj promast: inhibitors of Leishmania major promastigote growth; inhibition, % at 10 µM; actives 9% (n = 200,000); Leishmania major promastigotes, resazurin fluorescence viability; in the data active = inhibition above about 50%;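 also: promastigotes grown with compound for 44 hours at 28 °C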
ROMK primary: modulators of human ROMK potassium channel | P48048 | Tet-inducible ROMK, thallium flux fluorescence; actives lie on both sides | B-score at 10 µM | actives 2% (n = 130,000) | AID 1918;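 active = signal ratio slope over the read window, or its plate-corrected B-score, at least 3 SD from the plate mean, either direction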;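 also: B-score of the F/F0 ratio slope over 7 to 12 s after thallium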
Target sequence (P48048 whole entry, looked up): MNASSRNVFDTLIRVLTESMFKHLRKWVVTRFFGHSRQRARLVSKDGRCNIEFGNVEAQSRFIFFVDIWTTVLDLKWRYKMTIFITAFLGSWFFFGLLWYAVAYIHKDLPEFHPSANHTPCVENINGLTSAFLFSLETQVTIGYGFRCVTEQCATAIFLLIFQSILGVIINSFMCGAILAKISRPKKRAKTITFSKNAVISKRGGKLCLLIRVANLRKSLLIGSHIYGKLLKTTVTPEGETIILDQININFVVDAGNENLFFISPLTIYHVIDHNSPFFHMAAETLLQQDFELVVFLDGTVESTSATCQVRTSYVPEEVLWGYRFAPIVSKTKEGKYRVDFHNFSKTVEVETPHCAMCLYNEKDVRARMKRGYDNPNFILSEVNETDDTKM
KCC2 mod: modulates chloride dependent transport by human KCC2; B-score of Tl+ flux slope (higher = more flux/activation; lower = inhibition) at 10 µM; KCC2 cells, thallium flux FluoZin-2 fluorescence; actives 2.2% (n = 190,000);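 active = thallium flux slope and its plate-corrected score both differing from the plate sample mean at a set confidence after two filtering rounds, in either direction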;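 also: slope of fluorescence scaled to starting intensity during 10 to 20 s after thallium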
WT yeast gro inh: growth inhibition of WT yeast, mitochondrial fusion screen. actives 2.1% (n = 190,000). mitochondrial fusion phenotypic screen, WT strain. AID 1362. inhibition, % at 10 µM; in the data active = inhibition above about 58%; tested in S. cerevisiae
ROMK hit retest: human ROMK channel modulation, retest confirmation; shares compounds with ROMK primary; ROMK thallium flux, fluorescence ratio; stronger effect = lower value; normalized thallium flux (F/F0 slope) at 10 µM; actives 54% (n = 3,000); AID 1917;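 active = Flux at 10 µM at least 3 SD below or above vehicle control mean in one or both replicates; inconclusive = no clear call, values can overlap the other calls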
* hit, by the source's call; i = inactive; ? = inconclusive; . = no result shown. Compounds with a hit are over-represented: about 12% of the library has one in this group of screens.

SMILES	Calpain2 inh	Lmaj promast	ROMK primary	KCC2 mod	WT yeast gro inh	ROMK hit retest
CC(C)(C)c1nnc(NC(=O)Cc2ccc(Br)cc2)s1	-4	32	.	0.83	-5	.
Cc1ccc(CSc2nc3c(c(SCC(=O)O)n2)CCCC3)cc1	-3	-7	.	.	-30	.
OC(CN1c2ccccc2Sc2ccccc21)Cn1nnc2ccccc21 (centres undefined)	-5	48	.	.	16	.
O=C(O)C(CC(=O)N1CCOCC1)NCc1ccccc1 (centres undefined)	.	-12	0.22	0.091	.	.
CC(C)C(c1nnnn1Cc1ccccc1)N1CCN(Cc2ccc3c(c2)OCO3)CC1 (centres undefined)	9	89*	.	-1.4	7	0.056*
CNC(=O)C1CC(=O)N(CCc2ccccc2)C(=Nc2ccc(OC)cc2)S1 (centres undefined)	-5	10	0.14	0.0098	-2	.
CCN1CC=C2C(C#N)=C(N)C(C#N)(C#N)C(CCc3ccccc3)C2C1 (centres undefined)	-291	14	.	-0.48	6	0.057*
COc1cccc(C(C(=O)NC(C)(C)C)N(C(=O)CCC(=O)Nc2cc(C)on2)C(C)(C)C)c1OC (centres undefined)	-9	0	.	0.13	-16	.
Clc1ncnc2scc(-c3ccccc3)c12	14	5	.	0.5	5	.
COc1cc(C(=O)N2CCN(Cc3ccccc3C(F)(F)F)CC2)cc(OC)c1OC	-27	3	-2.6*	.	-2	0.077
Cc1cc(=O)oc(C)c1C(=O)Nc1cccnc1Cl	-2	.	.	-0.47	.	.
COc1ccc(C(C[N+](=O)[O-])c2c(-c3ccccc3)cc3ccccn23)cc1 (centres undefined)	-102	100*	-3.7*	-0.44	13	0.084
CC(=O)NC1=NN(C(C)=O)C(C)(c2ccccc2)S1 (centres undefined)	-32	-5	.	.	10	.
COc1ccc(S(=O)(=O)Nc2cccc(Cl)c2)cc1OC	16	11	.	-0.72	12	.
O=C(NC1CCCCCC1)c1c2c(nc3ccccc13)CCN(Cc1ccccc1)C2	-48	20	-4.3*	-0.39	-15	0.062*
CN(C)S(=O)(=O)c1ccc(N2CCCC2)c(C(=O)Nc2nc3ccc(F)cc3s2)c1	1	7	0.52	-0.12	9	.
CCOC(=O)N1CCN(C(=O)COc2ccc(Cl)c(C)c2)CC1	-2	-9	-3.6*	0.6	-12	0.058*
O=C(O)Cc1sc(Nc2ccc(F)cc2)nc1-c1cccs1	18	-8	0.0025	.	22	.
COCC(=O)Nc1ccc(S(=O)(=O)Nc2ccccn2)cc1	-11	-3	-0.59	-0.72	-11	.
OC(COc1ccc2c(c1)OCO2)CN1CCCC1 (centres undefined)	3	2	0.0087	0.16	-9	.
COc1cc(OC)cc(C(=O)NC(=S)Nc2nnn(C)n2)c1	4	.	.	0.78	.	.
O=C(Nc1ccccc1)Nc1ccc(F)c([N+](=O)[O-])c1	4	13	.	-1.6	36	?
Cc1c(C(=O)Nc2ccncc2)oc2ccccc12	7	4	.	-0.27	-8	0.074
CCOc1cccc2sc(N(CCCN(C)C)C(=O)Cc3ccccc3)nc12	8	36	-3.2*	0.22	2	0.057*
CCN1C(=O)C(C)S/C1=N\S(=O)(=O)c1ccc(F)cc1 (centres undefined)	24	-3	-0.37	0.01	9	.
SMILES	Calpain2 inh	Lmaj promast	ROMK primary	KCC2 mod	WT yeast gro inh	ROMK hit retest
O=C(O)C(c1ccccc1)C(c1ccccc1)c1ccccc1 (centres undefined)	-29	-3	-0.76	0.037	-8	.
CCOC(=O)/C(=C\c1cccc(O)c1)c1nc2sc(C)c(C)c2c(=O)[nH]1	17	99*	-4.1*	-0.44	-11	0.058*
Cc1noc(C)c1COC(=O)c1cc(C)n(-c2ccccc2)c1C	33	79*	.	0.72	25	0.088
CC(NCc1cccs1)c1ccccc1 (centres undefined)	-14	-3	0.17	-0.48	5	.
O=C(CN1CCNCC1)NCCSc1ccc(Cl)cc1	30	88*	-2*	-0.42	-6	0.068*
Cc1ccc2nc(NC(=O)CCNS(=O)(=O)c3cccs3)sc2c1	-4	49	-0.3	-0.69	8	.
O=C(CCl)Nc1cccc(Oc2ccccc2)c1	15	98*	-4.8*	-0.68	0	?
CCOC(=O)C1=C(Cc2ccc(C)cc2)C(=O)c2ccccc2C1=O	18	14	-5.1*	0.01	23	0.054*
C/C(=N\NC(=O)c1cccnc1)c1nnn(-c2nonc2N)c1C	-9	-8	1.2	0.089	-7	.
Cc1ccc2[nH]c3c(NCc4ccco4)ncnc3c2c1	i	28	-3.4*	-1.2	11	0.065*
O=C1c2cccc3c(N4CCCCC4)ccc(c23)C(=O)N1c1ccc(O)cc1	11	39	-3.1*	1	42	0.051*
Cc1c(CCOC(=O)C23CC4CC(CC(C)(C4)C2)C3)sc[n+]1CC(=O)c1ccccc1	10	3	-5.9*	0.86	21	0.06*
O=C(Nc1ccc[n+](CC(=O)c2cccc3ccccc23)c1)c1ccccc1	8	21	-2.8*	0.35	2	0.056*
Cc1ccc(C#CC[N+]2(CC#Cc3ccc(C)cc3)CCCCC2)cc1	-30	100*	-5.1*	-0.48	20	0.056*
O=C(CSc1ncn[nH]1)N1N=C2/C(=C/c3ccccc3)CCCC2C1c1ccccc1 (centres undefined)	20	6	.	1.7	10	.
Cc1cc(C)n(-c2ccc(C(=O)OCC(=O)Nc3ccc(S(=O)(=O)N4CCCCC4)cc3)cc2)n1	-93	84*	2*	-0.17	10	0.078
CC(C)(C)CC(=O)NCCCCCCNC(=O)CC(C)(C)C	-10	-3	0.29	0.19	-15	.
N#C/C(=C/c1ccc([N+](=O)[O-])cc1)C(N)=O	-1	-3	-3.7*	0.4	4	0.06*
Cc1oc2cc(O)ccc2c(=O)c1-c1nncn1-c1ccccc1	-329	-8	-4.6*	-0.11	6	0.049*
O=C(CN1CCC(c2nc3ccccc3s2)CC1)NCc1ccccc1	24	87*	-3*	-0.18	24	0.073
CC1(C)Oc2ccccc2OC1(O)c1ccc2ccccc2n1 (centres undefined)	-1	2	.	0.027	-11	0.064*
COC(=O)c1[nH]c2ccc(Cl)cc2c1NC(=O)C1CC1	-42	5	.	.	2	0.077
Cc1ccc(CN=C2NC(=O)C(CC(=O)NCCc3ccccc3)S2)cc1 (centres undefined)	12	-4	-0.15	-0.74	-6	.
Cc1ccc(S(=O)(=O)Nc2ccc(-c3nc4ccc(C)cc4s3)cc2)cc1	-28	1	.	0.47	-4	.
